Laboratory results as given in PubChem BioAssay (NCI).
The panel holds about 83,000 compounds, 20% with a hit somewhere; the sample as a whole holds those more often.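 Results are percent growth after 48 hours of single-concentration exposure. 100 means growth as in untreated cells, lower positive values show inhibition; negative values down to -100 show cell death.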 Active and inactive are the calls of the source. Rule for the calls: active = growth percent below 10; inactive = the rest.

What was measured:
Test in all cases: NCI-60 one-dose screen, 48 h (100 = growth as untreated, 0 = no growth, -100 = all killed)
Conditions in all cases: 10 µM unless noted
HCT-15 colon = tested on: HCT-15 colon
HT29 colon = tested on: HT29 colon
SNB-75 CNS = tested on: SNB-75 CNS
SNB-19 CNS = tested on: SNB-19 CNS
U251 CNS = tested on: U251 CNS
PC-3 prostate = tested on: PC-3 prostate
SK-MEL-5 melanoma = tested on: SK-MEL-5 melanoma
UACC-62 melanoma = tested on: UACC-62 melanoma
LOX IMVI melanoma = tested on: LOX IMVI melanoma
SK-MEL-28 melanoma = tested on: SK-MEL-28 melanoma
SK-MEL-2 melanoma = tested on: SK-MEL-2 melanoma
EKVX NSCLC = tested on: EKVX NSCLC
SN12C renal = tested on: SN12C renal
UO-31 renal = tested on: UO-31 renal
TK-10 renal = tested on: TK-10 renal
ACHN renal = tested on: ACHN renal
CAKI-1 renal = tested on: CAKI-1 renal
CCRF-CEM leukemia = tested on: CCRF-CEM leukemia
MOLT-4 leukemia = tested on: MOLT-4 leukemia

Measured: growth

O=C1Nc2cc(-c3cccc([N+](=O)[O-])c3)ccc2/C1=C/c1ccc[nH]1
inactive: HCT-15 colon 28% | HT29 colon 91.1% | SNB-75 CNS 64.6% | SNB-19 CNS 101% | U251 CNS 98.8% | PC-3 prostate 86.8% | SK-MEL-5 melanoma 70.3% | UACC-62 melanoma 83.9% | LOX IMVI melanoma 90% | SK-MEL-28 melanoma 106% | SK-MEL-2 melanoma 88.1% | EKVX NSCLC 29.8% | SN12C renal 101% | UO-31 renal 68.6% | TK-10 renal 65.6% | ACHN renal 92.3% | CAKI-1 renal 80.9% | CCRF-CEM leukemia 91.5% | MOLT-4 leukemia 97.4%

c1ccc(-c2cn3c(ccc4ccccc43)n2)cc1
inactive: HCT-15 colon 30.6% | HT29 colon 19.8% | SNB-75 CNS 51.9% | SNB-19 CNS 65% | U251 CNS 51.8% | PC-3 prostate 72.2% | SK-MEL-5 melanoma 27.4% | UACC-62 melanoma 43.5% | LOX IMVI melanoma 52.3% | SK-MEL-28 melanoma 68.5% | SK-MEL-2 melanoma 40.3% | EKVX NSCLC 73.2% | SN12C renal 60.8% | UO-31 renal 48.9% | TK-10 renal 89.5% | ACHN renal 79.5% | CAKI-1 renal 38.6% | CCRF-CEM leukemia 65.1% | MOLT-4 leukemia 57.8%

COc1cc2nc(-c3ccc(C(F)(F)F)cc3)cc(OCCCN3CCCC3)c2cc1OC
inactive: HCT-15 colon 13.1% | HT29 colon 20.9% | SNB-19 CNS 67.5% | U251 CNS 50.6% | PC-3 prostate 41.7% | SK-MEL-28 melanoma 71.9% | SK-MEL-2 melanoma 49.3% | EKVX NSCLC 65% | SN12C renal 44.5% | UO-31 renal 31.5% | TK-10 renal 100% | ACHN renal 39.1% | CCRF-CEM leukemia 38.5% | MOLT-4 leukemia 46.2%
active: SNB-75 CNS -19% | SK-MEL-5 melanoma -18.2% | UACC-62 melanoma -25% | LOX IMVI melanoma -53.1% | CAKI-1 renal -7.36%

COc1cc(/C(C)=C(\c2ccc(Cl)cc2)c2ccc(OCCN3CCCC3)cc2)ccc1F
inactive: SNB-75 CNS 84.2% | SNB-19 CNS 79.8% | U251 CNS 46.1% | PC-3 prostate 53% | SK-MEL-5 melanoma 49.9% | UACC-62 melanoma 58% | LOX IMVI melanoma 46% | SK-MEL-28 melanoma 69.3% | SK-MEL-2 melanoma 98.8% | EKVX NSCLC 74% | SN12C renal 70.2% | UO-31 renal 39.7% | TK-10 renal 69.3% | ACHN renal 83.1% | CAKI-1 renal 65.2% | CCRF-CEM leukemia 37.6% | MOLT-4 leukemia 32.6%
active: HCT-15 colon 7.9% | HT29 colon 8.92%

CC1(C)CC(=O)C2=C(C1)N(c1ccc(F)cc1F)C(N)=C(C#N)C2c1cc(Br)ccc1F (centres undefined)
inactive: HCT-15 colon 93.8% | HT29 colon 83.5% | SNB-75 CNS 67.1% | SNB-19 CNS 85.8% | U251 CNS 94.8% | PC-3 prostate 76.8% | SK-MEL-5 melanoma 93% | UACC-62 melanoma 91.1% | LOX IMVI melanoma 57.5% | SK-MEL-28 melanoma 109% | SK-MEL-2 melanoma 94% | EKVX NSCLC 94.8% | SN12C renal 96.6% | UO-31 renal 81.3% | TK-10 renal 104% | ACHN renal 94.9% | CAKI-1 renal 92.4% | CCRF-CEM leukemia 91.8% | MOLT-4 leukemia 88.9%

CN1CCN(C(=O)[C@]23CCC(C)(C)C[C@H]2C2=CC[C@@H]4[C@@]5(C)C/C(=C/c6ccncc6)C(=O)C(C)(C)[C@@H]5CC[C@@]4(C)[C@]2(C)CC3)CC1
active: HT29 colon 5.24% | MOLT-4 leukemia 2.92%
inactive: HCT-15 colon 36.3% | SNB-75 CNS 85.2% | SNB-19 CNS 61.2% | U251 CNS 44.8% | PC-3 prostate 19.5% | SK-MEL-5 melanoma 54.3% | UACC-62 melanoma 61% | LOX IMVI melanoma 40.2% | SK-MEL-28 melanoma 74.7% | SK-MEL-2 melanoma 78.2% | EKVX NSCLC 80.2% | SN12C renal 49.9% | UO-31 renal 37.3% | TK-10 renal 77.1% | ACHN renal 65.1% | CAKI-1 renal 75.4% | CCRF-CEM leukemia 19.7%

CCOC(=O)C1=C(C)NC(SCc2cc(=O)oc3ccc(F)cc23)=N[C@@H]1c1cccc2ccccc12
inactive: HCT-15 colon 93% | HT29 colon 98.5% | SNB-75 CNS 98.8% | SNB-19 CNS 101% | U251 CNS 102% | PC-3 prostate 87.8% | SK-MEL-5 melanoma 99.9% | UACC-62 melanoma 86% | LOX IMVI melanoma 99.9% | SK-MEL-28 melanoma 109% | SK-MEL-2 melanoma 85% | EKVX NSCLC 114% | SN12C renal 93.3% | UO-31 renal 79.9% | TK-10 renal 105% | ACHN renal 91.9% | CAKI-1 renal 87.8% | CCRF-CEM leukemia 102% | MOLT-4 leukemia 84.7%

CC(C)(C)c1ccc(NS(=O)(=O)c2ccc3nc(NC(=O)c4cnccn4)[nH]c3c2)cc1
active: SNB-75 CNS -30.3% | CCRF-CEM leukemia 7.84%
inactive: HCT-15 colon 28.6% | HT29 colon 11% | SNB-19 CNS 40% | U251 CNS 35.3% | PC-3 prostate 28.3% | SK-MEL-5 melanoma 13.4% | UACC-62 melanoma 40.4% | LOX IMVI melanoma 40.4% | SK-MEL-28 melanoma 45.8% | SK-MEL-2 melanoma 45.3% | EKVX NSCLC 58.6% | SN12C renal 44.3% | UO-31 renal 36.1% | TK-10 renal 57.4% | ACHN renal 39.6% | CAKI-1 renal 21.7% | MOLT-4 leukemia 27.7%

O=[N+]([O-])c1cc(Br)c2cccc3c2c1CC3
inactive: HCT-15 colon 100% | HT29 colon 108% | SNB-75 CNS 100% | SNB-19 CNS 98.7% | U251 CNS 99.8% | PC-3 prostate 96.2% | SK-MEL-5 melanoma 102% | UACC-62 melanoma 89% | LOX IMVI melanoma 109% | SK-MEL-28 melanoma 106% | SK-MEL-2 melanoma 118% | EKVX NSCLC 109% | SN12C renal 101% | UO-31 renal 90.8% | TK-10 renal 110% | ACHN renal 110% | CAKI-1 renal 95.3% | CCRF-CEM leukemia 99.9% | MOLT-4 leukemia 104%

CNC(=O)c1cc(Cn2nc(C)c(NC(=O)Nc3ccc(Cl)c(C(F)(F)F)c3)c2C)ccn1
inactive: HCT-15 colon 98% | HT29 colon 92.4% | SNB-75 CNS 68% | SNB-19 CNS 103% | U251 CNS 86.7% | PC-3 prostate 79.4% | SK-MEL-5 melanoma 91.8% | UACC-62 melanoma 93.7% | LOX IMVI melanoma 98% | SK-MEL-28 melanoma 107% | SK-MEL-2 melanoma 82.3% | EKVX NSCLC 102% | SN12C renal 98.6% | UO-31 renal 90.5% | TK-10 renal 103% | ACHN renal 97.9% | CAKI-1 renal 93.6% | CCRF-CEM leukemia 92.1% | MOLT-4 leukemia 90.8%

CN1CCN(C(=O)[C@]23CCC(C)(C)C[C@H]2C2=CC[C@@H]4[C@@]5(C)C/C(=C/c6cccnc6)C(=O)C(C)(C)[C@@H]5CC[C@@]4(C)[C@]2(C)CC3)CC1
inactive: HCT-15 colon 41.4% | HT29 colon 33.1% | SNB-75 CNS 82.1% | SNB-19 CNS 65.4% | U251 CNS 44.7% | PC-3 prostate 19.1% | SK-MEL-5 melanoma 49.8% | UACC-62 melanoma 52.8% | LOX IMVI melanoma 68.5% | SK-MEL-28 melanoma 77.9% | SK-MEL-2 melanoma 81.5% | EKVX NSCLC 78.8% | SN12C renal 57.8% | UO-31 renal 38.6% | TK-10 renal 89.5% | ACHN renal 66% | CAKI-1 renal 66.6% | CCRF-CEM leukemia 33.3% | MOLT-4 leukemia 20.5%

Cn1ccnc1C(=O)/C=C/c1ccc(CC(=O)Nc2ccc(Cl)cc2)cc1
inactive: SNB-75 CNS 11.8% | PC-3 prostate 32.7% | SK-MEL-5 melanoma 33.3% | UACC-62 melanoma 35% | LOX IMVI melanoma 13.1% | SK-MEL-28 melanoma 70.9% | SK-MEL-2 melanoma 89.7% | EKVX NSCLC 40.6% | UO-31 renal 23.3% | TK-10 renal 27% | ACHN renal 49.8% | CAKI-1 renal 34.7%
active: HCT-15 colon 5.48% | HT29 colon 3.03% | SNB-19 CNS 6.66% | U251 CNS 6.28% | SN12C renal 2.21% | CCRF-CEM leukemia 4.18% | MOLT-4 leukemia 5.64%

CCOc1ccc(/C=N/Nc2cc(C)nc3ccc(Br)cc23)cc1
inactive: HCT-15 colon 57.9% | HT29 colon 100% | SNB-75 CNS 99.9% | SNB-19 CNS 99.7% | U251 CNS 77.5% | PC-3 prostate 81.4% | SK-MEL-5 melanoma 84.9% | UACC-62 melanoma 90.5% | LOX IMVI melanoma 84.4% | SK-MEL-28 melanoma 91.6% | SK-MEL-2 melanoma 117% | EKVX NSCLC 83.5% | SN12C renal 82.6% | UO-31 renal 73.4% | TK-10 renal 112% | ACHN renal 96.3% | CAKI-1 renal 95.2% | CCRF-CEM leukemia 38.9% | MOLT-4 leukemia 76.2%

Cc1c(C(=O)NCCC(=O)NO)sc2ncnc(Nc3ccc(F)c(Cl)c3)c12
inactive: HCT-15 colon 102% | HT29 colon 104% | SNB-75 CNS 97.5% | SNB-19 CNS 98.9% | U251 CNS 102% | PC-3 prostate 104% | SK-MEL-5 melanoma 102% | UACC-62 melanoma 102% | LOX IMVI melanoma 98.8% | SK-MEL-28 melanoma 112% | SK-MEL-2 melanoma 101% | EKVX NSCLC 99.4% | SN12C renal 103% | UO-31 renal 84.8% | TK-10 renal 107% | ACHN renal 102% | CAKI-1 renal 96.6% | CCRF-CEM leukemia 105% | MOLT-4 leukemia 115%

CCCCCCCCCCCCCCCC[N+]1(C)CCN(SN2CC[N+](C)(CCCCCCCCCCCCCCCC)CC2)CC1
inactive: HCT-15 colon 54.2% | HT29 colon 19.7% | SNB-75 CNS 50.3% | SNB-19 CNS 29.3% | U251 CNS 23.2% | PC-3 prostate 33% | SK-MEL-5 melanoma 95.4% | UACC-62 melanoma 72.8% | LOX IMVI melanoma 34.1% | SK-MEL-28 melanoma 98.4% | SK-MEL-2 melanoma 95.9% | EKVX NSCLC 82.3% | SN12C renal 72.5% | UO-31 renal 76.9% | TK-10 renal 53.3% | ACHN renal 66.2% | CAKI-1 renal 43.4% | CCRF-CEM leukemia 48.1% | MOLT-4 leukemia 57.1%

Cc1ccccc1NS(=O)(=O)c1cccc(C(=O)Nc2ccc(Br)cc2)c1
inactive: HCT-15 colon 37.3% [25 µM] | HT29 colon 47.8% [25 µM] | SNB-75 CNS 53.7% [25 µM] | SNB-19 CNS 42.9% [25 µM] | U251 CNS 53% [25 µM] | PC-3 prostate 27.3% [25 µM] | UACC-62 melanoma 25.9% [25 µM] | LOX IMVI melanoma 39.2% [25 µM] | SK-MEL-28 melanoma 60% [25 µM] | SK-MEL-2 melanoma 42.9% [25 µM] | EKVX NSCLC 16.6% [25 µM] | SN12C renal 42.9% [25 µM] | UO-31 renal 22.8% [25 µM] | TK-10 renal 55.9% [25 µM] | ACHN renal 47% [25 µM] | CAKI-1 renal 26.2% [25 µM] | CCRF-CEM leukemia 42.4% [25 µM] | MOLT-4 leukemia 26.9% [25 µM]
active: SK-MEL-5 melanoma -38.9% [25 µM]
